# Data from PubChem BioAssay (NCI).
# About 83,000 compounds went through this panel and 20% of them were active in at least one assay; those are over-represented in the sample as a whole.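 Testing used 96-well plates and a 48-hour single-concentration exposure. Example: -40 means 40% of the starting cells died.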 Values without a mark were called inactive. Active and inactive are the calls of the source. How the source made its calls: active means growth percent below 10; inactive means the rest.
# System: HL-60(TB) leukemia
# Test: NCI-60 one-dose screen, 48 h (100 = growth as untreated, 0 = no growth, -100 = all killed)
# Settings: 10 µM unless noted
row,Compound,growth
1,CCCN1C(=O)/C(=c2\sc3n(c2=O)NC2C(N=3)N(CC)C(=O)N2CC)c2ccccc21 (stereo unspecified),-18.4% (active)
2,Cc1ccccc1N=C(N)Nc1ccccc1C (tested in a mixture with another compound),-25% (active)
3,Cc1ccc(Cc2cnc(NC(=O)/C=C/c3cccc(C)c3)s2)cc1,-15.4% (active)
4,Cn1cc(C(=O)c2nc(-c3c[nH]c4ccc(F)cc34)no2)c2cc(F)ccc21,70.5%
5,Clc1ccc2c(NCCCCNc3nc(N4CCOCC4)nc4ccccc34)ccnc2c1,-59.8% (active)
6,O=C1NC(=S)NC(=O)C1CC(=O)n1c(-c2ccccc2)nc2ccccc21,104%
7,COC(=O)c1c2c(c(C)[n+]([O-])c1C)C(=O)C(NCc1cccc(Cl)c1)=CC2=O,-56.1% (active)
8,Cn1c(N2NC(=O)C(N=Nc3ccc(S(N)(=O)=O)cc3)C2=O)nc(-c2ccco2)c(C#N)c1=O (stereo unspecified),-41.4% (active)
9,CC1=C(C(=O)n2c3ccccc3c3ccccc32)C(c2cccc([N+](=O)[O-])c2)C(C(=O)n2c3ccccc3c3ccccc32)=C(C)N1,91%
10,Nc1c(-c2nc3ccccc3c(=O)[nH]2)nnn1-c1ccc(Cl)cc1,94%
11,Nc1ncc(-c2ccc3ncnc(N4CCc5cc(F)c(Cl)cc54)c3c2)cc1C(F)(F)F,21.5%
12,Cc1cccc(NC(=O)N/C(N)=N/c2nc3ccccc3s2)c1,5.69% (active)
13,O=C1OCC2=C1C(c1cccc(C(F)(F)F)c1)c1cc3c(cc1N2CCO)CCC3 (stereo unspecified),-25.2% (active)
14,OC(c1cc(-c2ccc(C(F)(F)F)cc2)nc(-c2ccc(C(F)(F)F)cc2)c1)C1CCCCN1 (stereo unspecified),-61.8% (active)
15,CC(CN(C)C)Oc1ccc(OC(C)CN(C)C)c2c1C(=O)c1ccccc1C2=O (stereo unspecified),39.2%
16,CC(CN(C)C)Oc1ccccc1NC1=C(Cl)C(=O)C(Nc2ccccc2OC(C)CN(C)C)=C(Cl)C1=O (stereo unspecified),-41.8% (active)
17,Clc1ccc(-c2cnc3c(-c4ccnc(N5CCNCC5)c4)cnn3c2)cc1,-33.7% (active)
18,CCOC(=O)C1=C(C)NC(SCc2nnc(-c3ccc(Cl)cc3)o2)=NC1c1ccc(Cl)cc1Cl (stereo unspecified),-6.39% (active)

row,Compound,growth
1,COc1cc(C(=O)c2cnc(-c3c[nH]c4cccc(C)c34)[nH]2)cc(OC)c1OC,-14.9% (active)
2,CCCCn1c(=O)[nH]c2c(c1=O)C(c1ccc(Cl)cc1)c1c([nH]c(=O)n(CCCC)c1=O)N2,99.2%
3,COc1ccc(C2=Nc3c(N)nc(N)nc3NC(c3cccc(Nc4ccnc5cc(C(F)(F)F)ccc45)c3)C2)cc1 (stereo unspecified),81.6%
4,CC(C)(C)c1nn(-c2ccccc2)c2c1COCN2Cc1ccc(Cl)cc1,43.5%
5,CCN(CC)CCCN1C(=O)c2c(c(C)c3c(oc4cc(OC)ccc43)c2C)C1=O,95%
6,COc1ccc(/C=C/c2nc(Nc3ccc(S(=O)(=O)NC(C)=O)cc3)c3ccccc3n2)cc1,85.7%
7,COc1ccc(/C=C2\SC(=Nc3ccccc3)NC2=O)cc1,-70.8% (active)
8,O=C(c1nc2ccccc2[nH]1)C1C(c2ccc([N+](=O)[O-])cc2)C2CC3CCCCC3N2[C@@]12C(=O)Nc1cc(Cl)ccc12 (stereo partly specified),8.45% (active)
9,CC[n+]1c(/C=C/c2ccc(N3CCCC3)cc2)cccc1/C=C/c1ccc(N2CCCC2)cc1,-20.8% (active)
10,O/N=C/c1cccs1,95.3%
11,Nc1nc(N)c(N=Nc2ccccc2)c(-c2ccccc2)n1,71.4%
12,CC(=Nc1ccc(N(C)C)cc1)c1ccccc1,26.1%
13,CC(Cc1cccc2ccccc12)C(N)=O (stereo unspecified),99.5%
14,C=C(C)[C@@H]1CC[C@]2(N=C=O)CC[C@]3(C)[C@H](CC[C@@H]4[C@@]5(C)Cc6c([nH]c7ccccc67)C(C)(C)[C@@H]5CC[C@]43C)[C@@H]12,46.2%
15,CCOC(=O)c1c(NC(=O)c2cccc(C(F)(F)F)c2)sc2c(CN(C)C)c(O)ccc12,16.3%
16,CCN1C(=O)N(CC)C2C1NC(=S)N2/N=C/C=C/c1ccccc1 (stereo unspecified),-39.2% (active)
17,CC(C)(C)c1ccc(C(O)CCCN2CCC(C(O)(c3ccccc3)c3ccccc3)CC2)cc1 (stereo unspecified),-51.9% (active)
18,COc1cc(N=Nc2cc(S(=O)(=O)O)cc3cc(S(=O)(=O)O)cc(O)c23)c(C)cc1N=Nc1c(S(=O)(=O)O)cc2cc(Nc3ccccc3)ccc2c1O,93.6%
